Positions count from the first letter of the chain named.
What follows are sequences tested against T1, SALL4 ZFC4 WT (HT-SELEX) (Mus musculus, UniProt Q8BX22 870-940) (assay: HT-SELEX; high values mean tight binding). Details: protein: recombinant; vector His6-GST; dsDNA, one strand shown.
T1 sequence: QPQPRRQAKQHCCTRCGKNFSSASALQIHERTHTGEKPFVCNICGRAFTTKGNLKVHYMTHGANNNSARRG
Summary of the method: (§1)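 Library DNA (1.5 µg in cycle one, 200 ng in later cycles) was incubated with 1 µg of purified recombinant mouse SALL4 zinc finger cluster 4, residues 870–940, in 100 µl buffer (10 mM Tris–HCl pH 7.5, 50 mM NaCl, poly(dI-dC), DTT) at room temperature for 10 min. Up to 6 rounds of Ni2+ bead capture, washing, PCR amplification and reselection were run in triplicate. Reads from MiSeq sequencing were scanned for 6-mers. For each canonical k-mer, binding signal is its read fraction as fold change versus the original random library.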

| Sequence | binding signal |
| --- | --- |
| TCACGA | 0.737 ± 0.0222 fold-change vs cycle 0 |
| CTTCAC | 0.856 ± 0.0564 fold-change vs cycle 0 |
| ACGCAA | 0.452 ± 0.0105 fold-change vs cycle 0 |
| ATCTTC | 1.42 ± 0.0263 fold-change vs cycle 0 |
| AGGTAT | 1.44 ± 0.0737 fold-change vs cycle 0 |
| GCTATA | 1.13 ± 0.0575 fold-change vs cycle 0 |
| ACCGTA | 0.728 ± 0.0197 fold-change vs cycle 0 |
| AAAGCC | 0.465 ± 0.0355 fold-change vs cycle 0 |
| GTCCAA | 0.622 ± 0.0212 fold-change vs cycle 0 |
| AATACT | 2.02 ± 0.117 fold-change vs cycle 0 |
| ACGTTC | 0.7 ± 0.0339 fold-change vs cycle 0 |
| ACTAGA | 1.39 ± 0.0596 fold-change vs cycle 0 |
| ACCCCA | 0.468 ± 0.0336 fold-change vs cycle 0 |
| CCTTAC | 0.944 ± 0.0541 fold-change vs cycle 0 |
| AGATAT | 2.61 ± 0.24 fold-change vs cycle 0 |
| CCAAGG | 0.457 ± 0.0202 fold-change vs cycle 0 |
| CAACGA | 0.626 ± 0.036 fold-change vs cycle 0 |
| CTATAC | 1.32 ± 0.0145 fold-change vs cycle 0 |
| ATAGGG | 0.829 ± 0.0359 fold-change vs cycle 0 |
| TAGAGA | 1.42 ± 0.0253 fold-change vs cycle 0 |

| Sequence | binding signal |
| --- | --- |
| AGAACT | 1.36 ± 0.0489 fold-change vs cycle 0 |
| CCACTC | 0.468 ± 0.0131 fold-change vs cycle 0 |
| AACTAT | 2.16 ± 0.123 fold-change vs cycle 0 |
| CCTAGC | 0.4 ± 0.0405 fold-change vs cycle 0 |
| GTCTCA | 0.736 ± 0.016 fold-change vs cycle 0 |
| AACCAA | 1.22 ± 0.0287 fold-change vs cycle 0 |
| CAGAAG | 0.787 ± 0.03 fold-change vs cycle 0 |
| CTCTAC | 0.799 ± 0.0191 fold-change vs cycle 0 |
| CCATTA | 1.33 ± 0.0471 fold-change vs cycle 0 |
| AGTACC | 0.813 ± 0.0272 fold-change vs cycle 0 |
| AAGTGC | 0.551 ± 0.0359 fold-change vs cycle 0 |
| CCTACA | 0.76 ± 0.0346 fold-change vs cycle 0 |
| CCTTTA | 1.31 ± 0.0506 fold-change vs cycle 0 |
| ACGAAC | 0.667 ± 0.0536 fold-change vs cycle 0 |
| AATCCA | 1.41 ± 0.0345 fold-change vs cycle 0 |
| GCAACA | 0.54 ± 0.0464 fold-change vs cycle 0 |
| CTGAAG | 0.866 ± 0.0297 fold-change vs cycle 0 |
| AAATTA | 3.81 ± 0.372 fold-change vs cycle 0 |
| TCTCCA | 0.872 ± 0.044 fold-change vs cycle 0 |
| ACAACA | 1.16 ± 0.0181 fold-change vs cycle 0 |

Each sequence was assayed against T2, SALL4 ZFC4 R900W (HT-SELEX) (Mus musculus, UniProt Q8BX22 870-940, R900W) (assay: HT-SELEX; high values mean tight binding). Details: protein: recombinant; vector His6-GST; dsDNA, one strand shown.
T2 sequence: T1 sequence with R31W
Summary of the method: as §1

| Sequence | binding signal |
| --- | --- |
| TCACGA | 0.841 ± 0.0178 fold-change vs cycle 0 |
| CTTCAC | 1.04 ± 0.0731 fold-change vs cycle 0 |
| ACGCAA | 0.521 ± 0.02 fold-change vs cycle 0 |
| ATCTTC | 1.58 ± 0.0645 fold-change vs cycle 0 |
| AGGTAT | 1.54 ± 0.0608 fold-change vs cycle 0 |
| GCTATA | 1.11 ± 0.0825 fold-change vs cycle 0 |
| ACCGTA | 0.818 ± 0.0316 fold-change vs cycle 0 |
| AAAGCC | 0.543 ± 0.0413 fold-change vs cycle 0 |
| GTCCAA | 0.742 ± 0.0519 fold-change vs cycle 0 |
| AATACT | 1.99 ± 0.126 fold-change vs cycle 0 |
| ACGTTC | 0.844 ± 0.024 fold-change vs cycle 0 |
| ACTAGA | 1.52 ± 0.0902 fold-change vs cycle 0 |
| ACCCCA | 0.525 ± 0.0104 fold-change vs cycle 0 |
| CCTTAC | 1.06 ± 0.0559 fold-change vs cycle 0 |
| AGATAT | 2.08 ± 0.11 fold-change vs cycle 0 |
| CCAAGG | 0.535 ± 0.0059 fold-change vs cycle 0 |
| CAACGA | 0.7439 ± 0.00396 fold-change vs cycle 0 |
| CTATAC | 1.46 ± 0.0569 fold-change vs cycle 0 |
| ATAGGG | 0.924 ± 0.0323 fold-change vs cycle 0 |
| TAGAGA | 1.54 ± 0.113 fold-change vs cycle 0 |

| Sequence | binding signal |
| --- | --- |
| AGAACT | 1.545 ± 0.00829 fold-change vs cycle 0 |
| CCACTC | 0.5154 ± 0.00212 fold-change vs cycle 0 |
| AACTAT | 1.96 ± 0.0882 fold-change vs cycle 0 |
| CCTAGC | 0.434 ± 0.0293 fold-change vs cycle 0 |
| GTCTCA | 0.879 ± 0.00912 fold-change vs cycle 0 |
| AACCAA | 1.31 ± 0.0414 fold-change vs cycle 0 |
| CAGAAG | 0.933 ± 0.0195 fold-change vs cycle 0 |
| CTCTAC | 0.917 ± 0.016 fold-change vs cycle 0 |
| CCATTA | 1.4 ± 0.0728 fold-change vs cycle 0 |
| AGTACC | 0.947 ± 0.0311 fold-change vs cycle 0 |
| AAGTGC | 0.63 ± 0.00993 fold-change vs cycle 0 |
| CCTACA | 0.876 ± 0.0282 fold-change vs cycle 0 |
| CCTTTA | 1.47 ± 0.0755 fold-change vs cycle 0 |
| ACGAAC | 0.807 ± 0.0318 fold-change vs cycle 0 |
| AATCCA | 1.44 ± 0.0422 fold-change vs cycle 0 |
| GCAACA | 0.629 ± 0.0238 fold-change vs cycle 0 |
| CTGAAG | 1.01 ± 0.0356 fold-change vs cycle 0 |
| AAATTA | 2.45 ± 0.183 fold-change vs cycle 0 |
| TCTCCA | 0.992 ± 0.0225 fold-change vs cycle 0 |
| ACAACA | 1.28 ± 0.0315 fold-change vs cycle 0 |

These sequences were tested against T3, SALL4 ZFC4 G921D (HT-SELEX) (Mus musculus, UniProt Q8BX22 870-940, G921D) (assay: HT-SELEX; high values mean tight binding). Details: protein: recombinant; vector His6-GST; dsDNA, one strand shown.
T3 sequence: T1 sequence with G52D
Summary of the method: as §1

| Sequence | binding signal |
| --- | --- |
| TCACGA | 0.889 ± 0.0148 fold-change vs cycle 0 |
| CTTCAC | 1.03 ± 0.0678 fold-change vs cycle 0 |
| ACGCAA | 0.635 ± 0.0427 fold-change vs cycle 0 |
| ATCTTC | 1.46 ± 0.104 fold-change vs cycle 0 |
| AGGTAT | 1.47 ± 0.0842 fold-change vs cycle 0 |
| GCTATA | 1.15 ± 0.0714 fold-change vs cycle 0 |
| ACCGTA | 0.868 ± 0.0103 fold-change vs cycle 0 |
| AAAGCC | 0.65 ± 0.0602 fold-change vs cycle 0 |
| GTCCAA | 0.828 ± 0.0714 fold-change vs cycle 0 |
| AATACT | 1.82 ± 0.161 fold-change vs cycle 0 |
| ACGTTC | 0.8714 ± 0.00795 fold-change vs cycle 0 |
| ACTAGA | 1.41 ± 0.142 fold-change vs cycle 0 |
| ACCCCA | 0.602 ± 0.0476 fold-change vs cycle 0 |
| CCTTAC | 1.04 ± 0.0333 fold-change vs cycle 0 |
| AGATAT | 1.86 ± 0.213 fold-change vs cycle 0 |
| CCAAGG | 0.642 ± 0.0371 fold-change vs cycle 0 |
| CAACGA | 0.81 ± 0.0225 fold-change vs cycle 0 |
| CTATAC | 1.37 ± 0.0569 fold-change vs cycle 0 |
| ATAGGG | 0.954 ± 0.0273 fold-change vs cycle 0 |
| TAGAGA | 1.48 ± 0.0729 fold-change vs cycle 0 |

| Sequence | binding signal |
| --- | --- |
| AGAACT | 1.43 ± 0.129 fold-change vs cycle 0 |
| CCACTC | 0.62 ± 0.0734 fold-change vs cycle 0 |
| AACTAT | 1.76 ± 0.173 fold-change vs cycle 0 |
| CCTAGC | 0.55 ± 0.055 fold-change vs cycle 0 |
| GTCTCA | 0.938 ± 0.0386 fold-change vs cycle 0 |
| AACCAA | 1.28 ± 0.0656 fold-change vs cycle 0 |
| CAGAAG | 0.93 ± 0.0319 fold-change vs cycle 0 |
| CTCTAC | 0.954 ± 0.0195 fold-change vs cycle 0 |
| CCATTA | 1.32 ± 0.097 fold-change vs cycle 0 |
| AGTACC | 0.981 ± 0.037 fold-change vs cycle 0 |
| AAGTGC | 0.76 ± 0.0221 fold-change vs cycle 0 |
| CCTACA | 0.919 ± 0.0351 fold-change vs cycle 0 |
| CCTTTA | 1.33 ± 0.0771 fold-change vs cycle 0 |
| ACGAAC | 0.861 ± 0.0438 fold-change vs cycle 0 |
| AATCCA | 1.37 ± 0.0637 fold-change vs cycle 0 |
| GCAACA | 0.72 ± 0.0281 fold-change vs cycle 0 |
| CTGAAG | 1.03 ± 0.0122 fold-change vs cycle 0 |
| AAATTA | 2.13 ± 0.261 fold-change vs cycle 0 |
| TCTCCA | 0.99 ± 0.0254 fold-change vs cycle 0 |
| ACAACA | 1.25 ± 0.0467 fold-change vs cycle 0 |

From PMC9838217, “Structure of SALL4 zinc finger domain reveals link between AT-rich DNA binding and Okihiro syndrome”
